We go through 19 compounds from PubChem BioAssay (EPA / NIEHS).

Molecules are shown by their SMILES. Activity calls are given as the source filed them. How the source made its calls: active means hit-call score of the fitted dose curve at least 0.9, where 1 is the maximum; inactive means score below 0.9.

The assay is described as follows: CEETOX_H295R_CORTISOL: CeeTox H295R High-throughput Steroidogenesis Assay for Cortisol (AID 2283438).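 Further: cortisol secreted into medium quantified by LC-MS/MS.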 The following applies: actives raise or lower the signal. The procedure:
CEETOX_H295R is a cell-based, multiplexed-readout assay that uses H295R, a human adrenal gland cell line, with measurements taken at 48 hours after chemical dosing in a 96-well plate.CEETOX_H295R_CORTISOL is one of 23 assay component(s) measured or calculated from the CEETOX_H295R assay. It is designed to make measurements of hormone induction, a form of inducible reporter, as detected with absorbance signals by HPLC-MS-MS technology.Data from the assay component CEETOX_H295R_CORTISOL was analyzed into 1 assay endpoint. This assay endpoint, CEETOX_H295R_CORTISOL, was analyzed with bidirectional fitting relative to DMSO as the negative control and baseline of activity. Using a type of inducible reporter, gain or loss-of-signal activity using HPLC-MS-MS was used to understand synthesis of Cortisol in H295R cell line at 48hr of chemical exposure. To generalize the intended target to other relatable targets, this assay endpoint is annotated to the steroid hormone intended target family, where the subfamily is glucocorticoids.
Cell culture and media preparation procedures were conducted in accordance with OECD Test No. 456 guidelines, with minor modifications. H295R cells (ATCC CRL-2128) were expanded for 5 passages and frozen in batches in liquid nitrogen. Prior to the steroidogenesis assay, H295R cells were thawed and passed at least 4 times. The maximum passage was 10. Cells were maintained in a 1:1 mixture of DMEM/F12 supplemented with 5ml/L ITS+ Premix (BD Bioscience) and 12.5 ml/L Nu-Serum (BD Bioscience). After seeding cells into 96-well plates at 50-60% confluency, cells were allowed to adhere overnight. Prior to chemical testing, culture medium was replaced with 175 uL medium containing 10 uM forskolin to stimulate steroidogenesis for 48 hours. Following prestimulation, forskolin medium was replaced with medium containing test chemical solubilized in DMSO (ensuring a final concentration of 0.1% DMSO). Test chemicals were incubated for 48 hours, then the medium was removed and split into 2 vials containing approximately 75uL each, and stored at -80 C prior to hormone analysis. For steroid quantification, media samples were shipped to OpAns, LLC (Durham, NC) on dry ice, and samples were thawed to room temperature prior to liquid-liquid extraction. Steroid hormones were extracted from media samples using methyl tertbutyl ether (MTBE). An extra derivatization with dansyl chloride was included for estrogen (estrone and estradiol) detection only. Steroid hormones were separated by HPLC, eluted using a reverse phase C18 gradient with electrospray positive ionization, followed by quantification by tandem mass spectrometry (MS/MS). Data were acquired on a MassHunter Workstation Acquisition version B03.01 (Agilent Technologies, Inc.) and processed using MassHunter Quantitative Analysis for QQQ. Accuracy was determined for each hormone analyte from 3 standards to determine upper and lower limits of quantification (ULOQ and LLOQ, respectively) using a 7-point standard curve. Precision and accuracy of the extraction and quantification methods were calculated as the percent relative standard deviation (%RSD) of the spiked standards and percent spiked standard recovered, respectively. The goal was to achieve 100% accuracy (i.e., recover all spiked-in standard at quantification with minimal loss during run time) and good precision (i.e., have %RSD <15% to ensure reproducibility). Test medium was removed following chemical exposure, and cell viability was evaluated in the same wells by MTT. MTT procedures were as follows: after removal of test medium, 500 uL of 0.5 mg/ml of 3-[4,5-dimethylthiazol-2-y]2,5-diphenyltetrazoliumbromide solution was added to the cells. Following a 4-hour incubation at 37 C and 5% CO2 to allow formazan-crystal formation, the MTT solution was removed and blue formazan salt crystals were solubilized using 500uL anhydrous isopropanol with shaking for 20 minutes. […]
As for `Oc1cccc(-c2ccccc2)c1`, the outcome was inactive.

Regarding `Cc1cc(C(C)(C)c2ccc(O)c(C)c2)ccc1O`, the AC50 (commonly the concentration at which the activity in the assay is half-maximal) was 5 µM (active).

`Cc1ccccc1OP(=O)(Oc1ccccc1C)Oc1ccccc1C`: the compound was called inactive.

As for `CCC[CH2][Sn]([Cl])([Cl])[CH2]CCC`, the result was inactive.

Regarding `COc1ccc(N)cc1`, the result was inactive.

In the case of `CC(C)(COCC1CO1)COCC1CO1` (centres undefined), the result was inactive.

Consider `CC(C)(C)c1ccccc1O`, for which the call was inactive.

Turning to `Cc1cc(Cl)ccc1O`, the compound was classed as inactive.

Consider `C[C@]12CC[C@@H](O)C[C@@H]1CC[C@@H]1[C@@H]2CC[C@]2(C)C(=O)CC[C@@H]12`, for which the compound was classed as inactive.

Take `CCOP(=S)(OCC)O/N=C(\C#N)c1ccccc1`: the AC50 is 87.8 µM (active).

As for `CCOCn1c(-c2ccc(Cl)cc2)c(C#N)c(Br)c1C(F)(F)F`, the AC50 is 7.15 µM (active).

For `OC(Cc1ccccc1Cl)(Cn1[nH]cnc1=S)C1(Cl)CC1` (centres undefined), the compound was classed as inactive.

With `OC(Cc1ccccc1Cl)(Cn1cncn1)C1(Cl)CC1` (centres undefined), the AC50 was 6.05 µM (active).

Regarding `CCCCCCCCCCCCN(C)C`, the outcome was inactive.

On to `O=[N+]([O-])c1ccc(Nc2ccccc2)cc1`, for which the result was inactive.

`COC(=O)Nc1cccc(OC(=O)Nc2cccc(C)c2)c1`: the result was inactive.

For the compound `CC(C)=CC1C(C(=O)OCc2cccc(Oc3ccccc3)c2)C1(C)C` (centres undefined), the compound was classed as inactive.

In the case of `O=S1OC[C@@H]2[C@H](CO1)[C@]1(Cl)C(Cl)=C(Cl)[C@@]2(Cl)C1(Cl)Cl` (some centres undefined), the AC50 was 38.3 µM (active).

For the compound `CCOP(=O)(OCC)OC(=CCl)c1ccc(Cl)cc1Cl`, the AC50 was 5.66 µM (active).
